The nature of assay [1]: qHTS for Inhibitors of Plasmodium falciparum (DD2) proliferation (AID 504314). In short, it runs like this:
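Infected RBCs, 0.3% parasitemia, 2.5% Hct; compound 72 h, 37C/5% CO2; lyse + SYBR Green I, RT overnight, dark; read ex485/em535; normalize to DMSO and artemisinin 0.29 uM.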
A general note: qHTS replaces the single test concentration by a dilution series.

Assay [2] in a line: qHTS for Inhibitors of Plasmodium falciparum (GB4) proliferation (AID 504315). Note: nearly all actives have a fitted effect of over 50% in size. In short, it runs like this: (§1)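 Erythrocytes infected with P. falciparum line (0.3% parasitemia, 2.5% hematocrit final) incubated with compounds 72 h at 37 °C, 5% CO2; SYBR Green lysis buffer added, fluorescence read next day. Normalized to 0.29 uM artemisinin and DMSO.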
Assay [3] is described as follows: qHTS for Inhibitors of Plasmodium falciparum (CP250) proliferation (AID 504320). In short, it runs like this: as §1
Assay [4] is described as follows: qHTS for Inhibitors of Plasmodium falciparum (7G8) proliferation (AID 504316). Note: nearly all actives have a fitted effect of over 65% in size. In short, it runs like this:
as §1

Assay [5] is described as follows: qHTS for Inhibitors of Plasmodium falciparum (HB3) proliferation (AID 504318). Note: nearly all actives have a fitted effect of over 60% in size. A digest of the protocol:
as §1

Inconclusive results are not listed. Calls of active or inactive are those of the source. Calls come from the whole dose curve; as a rule, active = well fitted curve in the direction sought with a large enough effect; inconclusive = small, poorly fitted or top-dose-only effect, or another doubt; inactive = no such curve, though single readings can be large; an effect the other way counts as inactive or inconclusive.
Potency is the fitted concentration of half-maximal effect.

`C=CCN1c2ccccc2[C@]23C[C@@H](C(=O)OC)N(S(=O)(=O)CCCC)C2=NC(C(=O)OC)=C(C(=O)OC)[C@H]13`: the Potency result in assay [1], in assay [2] and in assay [3] was “inactive” each time.
With `CC1(OC(=O)CCc2ccccc2)C(=O)C=C2C=C(c3ccc(C#N)cc3)N(c3ccccc3)C=C2C1=O` (stereo not drawn), the Potency result in assay [1] and in assay [4] was “inactive” in each case.
As for `CCC(=O)N1C2=C(c3ccccc3[C@@H]1CC(=O)Nc1ccc3ccccc3c1)[C@@H]1C(=O)N(c3ccccc3)C(=O)[C@@H]1[C@H](C)C2`, in assay [1], the Potency result is “inactive”. The Potency in assay [4] is 1900 nM (active).
Consider `C#CCCOC(=O)N1C2=NC(C(=O)OC)=C(C(=O)OC)[C@@H]3N(CC#CC)c4ccccc4[C@]23C[C@H]1C(=O)OC`, for which the Potency entry in assay [1], in assay [5] and in assay [3] was “inactive” throughout.
`CCCCC1=CC2=CC(=O)C(C)(OC(=O)CC)C(=O)C2=CN1CCCCO` (stereo not drawn): the Potency result in assay [1], in assay [5] and in assay [3] was “inactive” in each case.
In the case of `CCCCC1=CC2=CC(=O)C(C)(OC(=O)CC)C(=O)C2=CN1Cc1ccc2c(c1)OCO2` (stereo not drawn), the Potency entry in assay [1] and in assay [5] was “inactive” each time.
On to `CCCCC1=CC2=CC(=O)C(C)(OC(=O)CC)C(=O)C2=CN1CCc1ccccn1` (stereo not drawn), for which the Potency result in assay [1], in assay [4], in assay [5] and in assay [3] was “inactive” in each case.
Take `COC(=O)[C@@H]1[C@@H](C)N(Cc2ccccc2)C(=O)N[C@H]1c1cccc(C(F)(F)F)c1`: the Potency entry in assay [1], in assay [4], in assay [5] and in assay [3] was “inactive” throughout.
As for `COC(=O)CCC(=O)OC1(C)C(=O)C=C2C=C(C3CC3)N(CCc3ccccn3)C=C2C1=O` (stereo not drawn), the Potency entry in assay [1] and in assay [5] was “inactive” in each case.
As to `COC(=O)C1=C(C(=O)OC)[C@@H]2N(C)c3ccc(OC)cc3[C@@]23C[C@@H](C(=O)OC)N(S(=O)(=O)c2ccc([N+](=O)[O-])cc2)C3=N1`, the Potency result in assay [1] and in assay [3] was “inactive” in each case. Besides, the Potency in assay [4] was 1510 nM (active).
For `CCCCc1nc2c(c3c1C[C@H](C)OC3)CN(S(=O)(=O)c1c(C)noc1C)CC2`, the Potency result in assay [1], in assay [4], in assay [5] and in assay [3] was “inactive” in each case.
Turning to `COC(=O)C1=C(C(=O)OC)[C@@H]2N(C)c3ccccc3[C@@]23C[C@@H](C(=O)OC)N(S(=O)(=O)c2ccc4c(c2)OCCN4C)C3=N1`, the Potency result in assay [1] and in assay [3] was “inactive” in each case. Besides, the Potency in assay [2] was 2390 nM (active).
Regarding `CC#CCN1c2ccccc2[C@]23C[C@@H](C(=O)OC)N(C(=O)c4cccs4)C2=NC(C(=O)OC)=C(C(=O)OC)[C@H]13`, the Potency entry in assay [1], in assay [5] and in assay [3] was “inactive” throughout.
On to `COC(=O)[C@H]1[C@@H](C)N(CCc2cc(OC)c(OC)c(OC)c2)C(=O)N[C@H]1c1ccccc1`, for which the Potency entry in assay [1], in assay [5] and in assay [3] was “inactive” throughout.
Regarding `COC(=O)C1=C(C(=O)OC)[C@@H]2N(Cc3ccccc3)c3ccccc3[C@@]23C[C@@H](C(=O)OC)N(S(=O)(=O)c2cccs2)C3=N1`, the Potency result in assay [1] and in assay [3] was “inactive” each time.
As for `COC(=O)C1=C(C(=O)OC)[C@@H]2N(C)c3ccc(OC)cc3[C@@]23C[C@@H](C(=O)OC)N(S(=O)(=O)c2ccc(C(F)(F)F)cc2)C3=N1`, the Potency entry in assay [1] and in assay [3] was “inactive” each time.
`CCOC(=O)CN1C(=O)N[C@@H](c2cccc(C(F)(F)F)c2)C(C(=O)OC)=C1C`: the Potency result in assay [2] and in assay [4] was “inactive” in each case.
`CCN1C(=O)N[C@@H](c2cccs2)C(C(=O)OC)=C1C`: the Potency entry in assay [2], in assay [4] and in assay [5] was “inactive” in each case.
With `COC(=O)C1=C(C(=O)OC)[C@@H]2N(Cc3ccccc3)c3ccccc3[C@@]23C[C@@H](C(=O)OC)N(S(=O)(=O)c2ccc(Br)cc2)C3=N1`, the figures for the Potency in assay [2], in assay [4] and in assay [5] were 1350 nM (active), 1510 nM (active) and 1690 nM (active), respectively.
For `COC(=O)N1C(C)=Cc2ccccc2C1C/C(C)=C/C(C)=O` (stereo not drawn), the Potency entry in assay [1] and in assay [3] was “inactive” each time.
For `COC(=O)C1=C(C)N(Cc2ccccc2)C(=NCCc2cccnc2)NC1c1ccc(Br)cc1` (stereo not drawn), the results for the Potency in assay [1] and in assay [3] were 1500 nM (active) and 1900 nM (active), respectively.
With `CCN1C(=O)N(C)[C@@H](c2ccccc2)C(C(C)=O)=C1C`, the Potency result in assay [1], in assay [5] and in assay [3] was “inactive” throughout.
On to `C=CCN1c2ccccc2[C@]23C[C@@H](C(=O)OC)N(C(=O)c4ccc(Br)cc4)C2=NC(C(=O)OC)=C(C(=O)OC)[C@H]13`, for which the Potency entry in assay [1] and in assay [3] was “inactive” each time.
As to `COC(=O)[C@@H]1CC[C@H](C)[C@@H](c2ccc(C)cc2)N1C(=O)c1ccc(C=NO[C@@H](C)c2cc(-c3c(C)cc(C)cc3C)no2)cc1`, the Potency in assay [2] and in assay [4] was 1690 nM (active) each time.
Consider `COC(=O)CCC(=O)OC1(C)C(=O)C=C2C=C(C3CC3)N(c3cccc(C#N)c3)C=C2C1=O` (stereo not drawn), for which the Potency entry in assay [1] and in assay [3] was “inactive” each time.
`COC(=O)C1=C(C(=O)OC)[C@@H]2N(Cc3ccccc3)c3ccccc3[C@@]23C[C@@H](C(=O)OC)N(C(=O)c2ccc(Br)cc2)C3=N1`: the Potency entry in assay [1] and in assay [3] was “inactive” each time.

(Values after PubChem BioAssay (NCATS).)
